Peg3 prom inh: Peg3 promoter-driven luciferase inhibitors, primary screen, cell-based, HeLa, luciferase luminescence; AID 588405, 2011; HeLa PEG-Prom luciferase reporter, overnight; inhibition, % at 20 µM; actives 1.7% (n = 360,000);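 active = inhibition of at least 50% at 20 µM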
Beta2AR agonist: beta2AR agonists driving receptor internalization, primary screen, cell-based, FAP fluorogen, flow cytometry; actives 0.43% (n = 340,000); AID 504454, 2011; response, % (test concentration not listed); Am2.2-beta2AR cells; Beta-2 adrenergic receptor (Homo sapiens), P07550;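 active = response above a set limit, near 3 SD of response in nonfluorescent compounds, cut at about 42% in these data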
Target sequence (P07550 whole entry, looked up): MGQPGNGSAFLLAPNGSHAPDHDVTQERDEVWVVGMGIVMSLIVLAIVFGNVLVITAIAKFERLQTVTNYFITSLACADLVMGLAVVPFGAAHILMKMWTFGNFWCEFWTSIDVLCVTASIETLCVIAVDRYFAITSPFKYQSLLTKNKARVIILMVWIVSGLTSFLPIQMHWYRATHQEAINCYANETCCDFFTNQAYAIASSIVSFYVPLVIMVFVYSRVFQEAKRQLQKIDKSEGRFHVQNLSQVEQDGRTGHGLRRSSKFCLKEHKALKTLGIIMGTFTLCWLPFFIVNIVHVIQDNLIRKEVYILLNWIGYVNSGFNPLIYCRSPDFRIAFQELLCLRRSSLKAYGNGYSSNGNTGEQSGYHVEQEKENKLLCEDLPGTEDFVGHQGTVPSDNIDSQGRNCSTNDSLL
CF NFkB inh: inhibitors of PAF-induced NF-kB signaling, primary screen, cell-based, GFP fluorescence, uHTS; KKLEB NF-kB-GFP reporter, GFP fluorescence overnight; inhibition, % at 5 µM; actives 0.86% (n = 360,000); AID 588850, 2011;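 active = at least 50% inhibition at 5 µM, scaled per plate between neutral and stimulator controls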;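 note: PAF is a Pseudomonas aeruginosa culture filtrate used as stimulus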
HIF-2a block: HIF-2a reporter inhibitors, primary screen, luminescence, 786-0 RCC cells | inhibition, % at 18.8 µM | actives 0.72% (n = 360,000) | 786-0 RCC cells HIF-2a reporter, luciferase luminescence, overnight;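 active = inhibition of the luminescence signal of 40% or more relative to plate controls, in a single-dose primary screen at 18.75 µM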
KKLEB tox: cytotoxicity in KKLEB CF airway cells, primary screen, cytotoxicity control for CF NF-kB inhibitor project, cell-based, uHTS, fluorescence assay plates; KKLEB CF airway cells viability, ATPlite luminescence, overnight; hits give low values; cells stimulated with P. aeruginosa culture filtrate; activity change (cytotoxicity), % at 5 µM; actives 0.36% (n = 360,000); AID 602141, 2011;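 active = corrected activity change at or below -50% at 5 µM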
TRPM1 prom inh: inhibitors of MITF-dependent TRPM1 promoter reporter, primary screen, cell-based, SK-MEL-5, single point, luciferase. SK-MEL-5 TRPM1 promoter luciferase, 24 h. inhibition, % at 12.5 µM. actives 0.83% (n = 330,000);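 active = mean inhibition across replicates of 60% or more, whatever share of single replicates reaches that level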
Beta2AR ag CP1: beta2AR agonists via receptor internalization, confirmation, cell-based, FAP fluorogen, flow cytometry, single point, cherry pick 1; shares compounds with Beta2AR agonist; Am2.2-beta2AR cells, FAP surface receptor; hits give low values; percent response (surface receptor), % at 10 µM; actives 25% (n = 1,100); AID 540358, 2011;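 active = surface receptor percent response at or below 58%, roughly 3 SD from nonfluorescent compounds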
B2AR FAP counter: flagged in Am2.2 fluorescence counterscreen for beta-2AR agonists; shares compounds with Beta2AR agonist; Am2.2 cells, FAP fluorogen flow cytometry; hits give low values; calls only at 10 µM; 1,100 tested, under 10 active;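 active = percent response below a set limit in fluorescence channel 1 and below 50% in channel 8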
Numbers stand for hits; – = inactive; · = not tested or not shown. A selection: hits, their analogues and other compounds. The true share with any hit is near 2.8%.

SMILES	Peg3 prom inh	Beta2AR agonist	CF NFkB inh	HIF-2a block	KKLEB tox	TRPM1 prom inh	Beta2AR ag CP1	B2AR FAP counter
COc1cc2nc(N3CCNCC3)nc(N)c2cc1OC	74	61	–	–	–	–	51	–
C[C@@H]1CN([C@@H](C)CO)C(=O)CCCn2nncc2CO[C@H]1CN(C)S(=O)(=O)c1cn(C)cn1	–	·	–	–	–	·	·	·
CCn1cc(C(=O)O)c(=O)c2cc(F)c(N3CCN(S(=O)(=O)c4ccc(NC(C)=O)cc4)CC3)cc21	–	56	–	–	–	–	–	–
Cc1ccc(F)cc1NCC(=O)Nc1ccc(Br)cc1	–	80	–	–	–	–	–	–
CC(=O)C1=CCC(c2ccccc2)N(S(=O)(=O)c2ccccc2)C1 (stereo not drawn)	–	·	–	–	–	·	·	·
CC(C)N(C)c1ncnc2c1ncn2[C@H]1CN(Cc2ccc(-c3ccccc3)cc2)C[C@@H](CO)O1	–	·	–	–	–	·	·	·
Cc1ccc2c(c1)C1CN(C)CCC1N2C(=O)c1ccccc1NS(=O)(=O)c1cccc(C(F)(F)F)c1 (stereo not drawn)	–	67	–	–	–	–	–	–
COC(=O)C=CC(=NNc1ccccc1)c1ccccc1	–	–	–	–	–	–	·	·
CCOC(=O)CSc1nc2ccc(NC(=O)CSc3nnnn3Cc3ccccc3)cc2s1	–	54	–	–	–	–	–	–
CSCCOC(=O)c1[nH]c2c(c1C)C(=O)CC(c1ccco1)C2 (stereo not drawn)	–	–	–	–	–	–	·	·
COc1ccc(-c2nn(-c3ccccc3)cc2C(=O)N2c3ccc(C)cc3C3CN(C)CCC32)cc1 (stereo not drawn)	–	70	–	–	–	–	–	–
CC(C)[C@H](NC(=O)c1ccccc1)C(=O)OCC(=O)Nc1ccc(S(=O)(=O)N2CCOCC2)cc1	–	–	–	–	–	–	·	·
CCn1c2ccccc2c2cc(Nc3cc(C)nc4ncnn34)ccc21	–	42	–	–	–	–	–	–
COc1ccc(NC(=O)c2cc(-c3ccncc3)nc3ccc(Br)cc23)cc1OC	94	97	–	–	–	–	–	–
C=C(C)Cn1c2ccc(NC(=O)NCCc3cccs3)cc2c(=O)n1C	–	·	–	–	–	·	·	·
CCc1ccc(OCc2nnc(-c3ccccc3Br)o2)cc1	–	–	–	–	–	–	–	–
COc1ccc(OC)c(CCNC(=O)C2CCN(c3nnc(-n4cccc4)s3)CC2)c1	–	51	–	–	–	–	–	–
COc1ccc(-c2nc(NC(=O)c3cc(C(C)(C)C)nn3C)sc2C)cc1	–	–	–	–	–	–	–	–
CNC[C@H](NC[C@@H](NCCCc1ccccc1)c1ccccc1)[C@H](C)O	–	55	–	–	–	–	–	–
Cc1cccc(-c2cc(NC=O)c3ncc(-c4cccc(C(=O)N(C)C)c4)n3c2)c1	–	·	–	–	–	·	·	·
COc1ccc(-n2nnnc2C(c2cc3ccccc3o2)N2CCN(C/C=C/c3ccccc3)CC2)cc1 (stereo not drawn)	–	·	–	–	–	·	·	·
CCOc1ccc2nc(NC(=O)CSc3nc4cccnc4n3C)sc2c1	–	49	–	–	–	–	–	–
C=CCn1c(CCNC(=O)c2cccs2)nnc1SCC(=O)c1ccc(Br)cc1	–	98	–	–	–	–	19	–
COc1ccc(C2c3ccc4ccccc4c3Oc3ncn(Cc4ccco4)c(=N)c32)cc1OC (stereo not drawn)	–	–	–	–	–	–	·	·
Cc1nc([N+](=O)[O-])c(Br)n1CC(=O)c1ccc2ccccc2c1	–	43	64	–	-52	–	–	–

Bioassay records (PubChem)
